Source: PubChem (The Scripps Research Institute Molecular Screening Center)
Hits are enriched below; roughly 2.3% of the tested compounds scored in any of these assays.
CHRM1 antagonist: human M1 muscarinic receptor antagonists, primary screen, CHO-K1 cells, Fluo-8 calcium fluorescence, 1536-well. Muscarinic acetylcholine receptor M1 (Homo sapiens), P11229. CHO-K1 hM1, ACh EC80 antagonist. inhibition, % at 3 µM. 360,000 tested, 1.3% active. AID 588852, 2011;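 active = percent inhibition above its own plate's cutoff, namely the mean of that plate's compound wells plus 3 SD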;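 note: peak over basal fluorescence ratio during 140 s after agonist addition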
Target sequence (P11229 whole entry, looked up): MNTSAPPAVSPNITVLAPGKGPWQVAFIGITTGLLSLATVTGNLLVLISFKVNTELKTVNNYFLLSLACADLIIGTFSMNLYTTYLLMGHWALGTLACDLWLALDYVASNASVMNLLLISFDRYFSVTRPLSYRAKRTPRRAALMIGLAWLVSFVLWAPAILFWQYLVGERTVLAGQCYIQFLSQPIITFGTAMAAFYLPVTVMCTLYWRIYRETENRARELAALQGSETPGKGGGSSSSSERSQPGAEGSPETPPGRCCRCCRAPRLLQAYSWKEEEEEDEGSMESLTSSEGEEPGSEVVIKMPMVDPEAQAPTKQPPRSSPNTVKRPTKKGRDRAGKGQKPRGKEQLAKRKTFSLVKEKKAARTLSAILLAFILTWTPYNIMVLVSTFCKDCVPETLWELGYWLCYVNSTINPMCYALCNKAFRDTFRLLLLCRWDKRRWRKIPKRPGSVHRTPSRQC
CHRM1 PAM: human M1 muscarinic receptor positive allosteric modulators, primary screen, CHO-K1 cells, Fluo-8 calcium fluorescence, 1536-well; activation, % at 3 µM; 360,000 tested, 0.088% active; CHO-K1 hM1, ACh EC20; 0% = ACh EC20, 100% = maximal ACh; Muscarinic acetylcholine receptor M1 (Homo sapiens), P11229; in the data active = activation above about 19%, passing the limit was not always enough
CHRM1 agonist: human M1 muscarinic receptor agonists, primary screen, Fluo-8 calcium fluorescence, CHO-K1 cells, HTS. AID 588814, 2011. Muscarinic acetylcholine receptor M1 (Homo sapiens), P11229. CHO-K1 hM1, agonist mode; 0% DMSO, 100% acetylcholine EC100. activation, % at 3 µM. 360,000 tested, 0.33% active;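 active = activation above the run's mean compound activation plus 3 SD, cut at about 16% in these data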;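 note: peak over basal fluorescence ratio within a 140 s kinetic read after compound addition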
CHO-K1 Ca antag: M1 antagonist counterscreen hit in parental CHO-K1 cells. AID 602250. 360,000 tested, 0.6% active. inhibition, % at 3 µM. ATP-induced calcium, Fluo-8 fluorescence;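 active = inhibition above a per-plate cutoff, the plate's mean sample inhibition plus 3 SD, cut at about 24% in these data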
M1 PAM parental: nonselective calcium activators in parental CHO-K1 cells, primary screen, counter-screen for M1 PAM project, cell-based, Fluo-8 calcium fluorescence, full deck, 1536-well. 360,000 tested, 0.02% active. ATP EC20; 0% at ATP EC20, 100% at ATP max. activation, % at 3 µM;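 active = activation above the run cutoff, the mean activation of all test compounds plus 3 SD, cut at about 40% in these data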;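 note: peak over basal fluorescence ratio in a 140 s read after ATP addition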
CHO-K1 Ca ag: counter-screen for M1 agonists: effect in parental CHO-K1 cells; Fluo-8 calcium fluorescence; scaled to maximal ATP response, vehicle zero; activation, % at 3 µM; 360,000 tested, 0.48% active; AID 602248, 2012; in the data active = activation above about 15%;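 note: untransfected CHO-K1 host cells lacking M1 receptor as counterscreen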
Each line names hits and unclear results; the compound was inactive in the other large screens.

CCc1sc(C(=O)Nc2ncccc2C)cc1C	none
O=C(CNC1CCCCCC1)Nc1ccc(S(=O)(=O)NC2CC2)cc1	CHRM1 antagonist 31.6
COc1ccc(CN2CCN(C(=O)CCC(=O)Nc3nnc(CC(C)C)s3)CC2)cc1F	none
NS(=O)(=O)c1ccc(NC(=O)Nc2ccc(Cl)cc2)cc1	CHO-K1 Ca antag 28
CCN(CC)c1ccc(/C=C2\C(=O)c3ccc(C(=O)O)cc3C2=O)cc1	CHRM1 antagonist 62.3, CHRM1 agonist 126.2, CHO-K1 Ca ag 37.6
Cc1ccc(Cn2c(O)c(N=O)c3ccccc32)cc1	CHRM1 agonist 20
CCOC(=O)C1CCN(Cc2cccc(Oc3ccc(Cl)cc3)c2)CC1	CHRM1 antagonist 27.9
CCNC(=O)N(C)c1c(CC)nc2ccc(C(=O)Nc3cccc(OCC(=O)N(C)C)c3)cn12	CHRM1 antagonist 32
CCOC(=O)C1[C@H]2C(=O)N(C(C)c3ccc(OC)cc3)C[C@]23C=C[C@H]1O3 (stereo partly drawn)	CHRM1 antagonist 69
O=C(NCCS(=O)(=O)N1CCCCCC1)c1ccccc1	none
CCOC(=O)C1(CCc2ccccc2)CCN(C(=O)CN2C(=O)CSC2=O)CC1	none
CN(C(=O)CS(=O)(=O)c1cccc(Cl)c1)c1ccccc1	none
O=C(O)c1cccc2c1-c1ccccc1/C2=N\Nc1ccccc1	none
Cn1c(CCN2CCN(c3ccccn3)CC2)nc2cc(NS(=O)(=O)c3ccccc3)ccc21	CHRM1 antagonist 69
CCOC(=O)N1CCN(C(=O)COC(=O)C2CCN(S(=O)(=O)c3c(Cl)cccc3Cl)CC2)CC1	none
CC(=O)Nc1ccc(CN2CCN(C3CCCCC3)C(CCO)C2)cc1 (stereo not drawn)	CHRM1 antagonist 24
COCCN(C(=O)COC(=O)Cc1ccc(Cl)cc1Cl)c1c(N)n(Cc2ccccc2)c(=O)[nH]c1=O	none
CCC1(c2ccc(OC)cc2)NC(=O)N(CC(=O)N2CCc3ccccc32)C1=O (stereo not drawn)	CHRM1 agonist 28.7
O=C(c1cc(-c2ccncc2)nc2ccc(Br)cc12)N1CCN(Cc2ccc3c(c2)OCO3)CC1	CHRM1 antagonist 43
CN(C)CCC(c1ccccc1)c1ccccn1 (stereo not drawn)	none
CCc1nc2ccc(C(=O)NCCCN3CCCC3=O)cn2c1N(C=O)CC	none
CCN(CC)S(=O)(=O)c1ccc(SCC(=O)c2c(N)n(C3CC3)c(=O)[nH]c2=O)nc1	none
CC1=C(C(=O)Nc2ccccc2)C(c2ccco2)C(C#N)=C(SCC(=O)OC(C)C)N1 (stereo not drawn)	CHRM1 antagonist 33
CN(CC(=O)Nc1ccc(F)cc1)C(=O)CSc1ccc2c(c1)OCCO2	none
CCCCC1(C)NC(=O)N(CC(=O)N2CCc3ccccc32)C1=O (stereo not drawn)	none
O=S(=O)(c1ccc(NCc2ccccc2)cc1)N1CCOCC1	CHO-K1 Ca antag 25
CCNC(=O)C1CCCN(C(=O)c2ccc(C(=O)OC)cc2)CC1 (stereo not drawn)	none
CC(=O)c1ccc(N2CCN(CC(O)COC(c3ccccc3)c3ccccc3)CC2)cc1 (stereo not drawn)	CHRM1 antagonist 91.0
CCN(CC)CCOC(=O)c1ccc(NC(=O)C2(c3ccccc3)CCCC2)cc1	CHRM1 antagonist 46
O=C(C1=NN[C@@H]2C(=O)N(Cc3ccccc3)C(=O)[C@H]12)c1ccc([N+](=O)[O-])cc1	CHO-K1 Ca ag 22.7
CCOC(=O)C(Cc1ccccc1)C(=O)Nc1ccc(N(CC)CC)cc1 (stereo not drawn)	CHRM1 antagonist 33
O=C(COC(=O)c1cc(Cl)cc(Cl)c1)NCCN1C(=O)CSC1=O	CHO-K1 Ca antag 26
COC(=O)c1ccc(CN2CCCC(C(=O)Nc3cccc(-n4cccn4)c3)C2)cc1 (stereo not drawn)	CHRM1 antagonist 41, CHRM1 agonist 38
CCN(CC(=O)NCc1ccc(F)cc1)C(=O)CN1CCN(c2cc(Cl)ccc2C)CC1	none
O=c1[nH]nc(Br)c(=O)n1C(c1ccccc1)c1ccccc1	CHRM1 agonist 19, CHO-K1 Ca ag 26
COc1ccc2nc(C)cc(NCc3ccc(F)cc3)c2c1	CHRM1 antagonist 28.7
Cc1cc(C)c(-c2csc(NC(=O)c3cc([N+](=O)[O-])ccc3N3CCOCC3)n2)c(C)c1	CHRM1 antagonist 59
CCCCNc1c(N)n(CC(C)C)c(=O)[nH]c1=O	none
Cc1ccc(NC(=O)C2(C)CCN2Cc2csc3ccccc23)cc1 (stereo not drawn)	CHRM1 antagonist 45
CN(C)CC/C=C1\c2cc(Cl)ccc2Sc2cc(F)c(F)cc21	CHRM1 antagonist 100
Cc1ccc2nc(SCc3nc4ccccc4c(=O)[nH]3)[nH]c2c1	CHO-K1 Ca antag 29
COc1ccc(C(CNc2ccc(S(=O)(=O)N3CCN(C)CC3)cc2[N+](=O)[O-])N(C)C)cc1 (stereo not drawn)	none
CN(C)C(=S)N=c1ssc(=S)n1Cc1cccnc1	none
O=C(NCc1ccc(F)cc1)Nc1ccc(Cl)cc1	none
COc1ccc(C(=O)c2sc(Nc3ccccc3)nc2N)cc1	none
CCNC(=O)C1CCCN(Cc2ccc(C(=O)OCC)cc2)CC1 (stereo not drawn)	CHRM1 antagonist 65
CC1(C)CC(=O)c2c(O)cc(OCC(=O)Nc3ccc(S(N)(=O)=O)cc3)cc2O1	none
C=C(C)[C@@H]1CC=C(CN2CCN(Cc3ccccc3)CC2)CC1	CHRM1 antagonist 38
COc1ccc(OC)c(NC(=O)C2(C)CCN2Cc2ccsc2)c1 (stereo not drawn)	none
CC(=O)c1c(C)[nH]c(C(=O)OCC(=O)Nc2ccc(Cl)cc2[N+](=O)[O-])c1C	CHRM1 antagonist 34, CHO-K1 Ca antag 37
Cc1ccc(S(=O)(=O)NNC(=O)c2ccoc2C)cc1	none
Cc1cccc(NC(=O)C2CCN(S(=O)(=O)c3c(C)noc3/C=C/c3ccco3)CC2)n1	none
CC(=O)c1c(C)[nH]c(C(=O)CSc2ccc(F)cc2)c1C	CHRM1 antagonist 33, CHO-K1 Ca ag 15
CC(=O)NS(=O)(=O)c1ccc(NS(=O)(=O)c2ccccc2[N+](=O)[O-])cc1	none
Cc1cc(NC(=O)CSc2nnnn2-c2ccccc2C)no1	CHRM1 antagonist 28
Cc1ccc(N=C2C(=O)Nc3ccc(C)c(Br)c32)cc1	none
CCOC(=O)[C@@H]1[C@H]2COc3cc(OC)ccc3[C@H]2N2C(=O)N(c3cccc(F)c3)C(=O)[C@@]12C	CHRM1 antagonist 31
